This note sets out measurements from PubChem BioAssay (NCATS).

Assay [1] can be described thus: qHTS assay for environmental chemicals that activate the Aryl hydrocarbon Receptor (AhR) signaling pathway (AID 651777). Further: % of control where 0% means no effect; nearly all actives have a fitted effect of over 15% in size. As to conditions: 1A2-DRE human hepatoma cells, luciferase, 24 h; activation: stronger effect = higher value. The procedure, abridged:
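Measured luciferase activity, read 30 min after One-Glo addition at room temperature, from human hepatoma cells bearing a dioxin response element–CYP1A2 promoter reporter and exposed to compound for 24 hr at 37 C.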
For orientation: In qHTS, concentration-response curves come from the screen itself.

The target in assay [2] is Peroxisome proliferator-activated receptor alpha (Homo sapiens) (UniProt Q07869). In words: qHTS assay for small molecule agonists of the peroxisome proliferator-activated receptor alpha (PPARalpha) signaling pathway (AID 651778). Further: % of control where 0% means no effect. Conditions: PathHunter PPARalpha complementation, chemiluminescence, 6 h; stronger effect = higher value. The procedure, abridged:
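Enzyme-fragment complementation assay in which ligand-bound PPARalpha translocates and forms an active enzyme that generates chemiluminescence. Cells were plated overnight, exposed to compound for 6 hr at 37 C, and then given detection reagent for 60 min at room temperature.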

In assay [3] the target is Nuclear receptor ROR-gamma (Homo sapiens) (UniProt P51449). As to the kind of experiment: qHTS assay for small molecule antagonists of the retinoid-related orphan receptor gamma (ROR-gamma) signaling pathway (AID 651802).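 Further: luciferase reporter luminescence driven by ROR response element; series mostly up to about 92 µM; on the % scale 0 is the no-effect control and ±100 the full control effect; nearly all actives have a fitted effect of over 60% in size.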 The procedure, abridged: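 CHO cells with TET-inducible ROR-gamma and RORE-luciferase reporter, dosed then doxycycline-induced. After 16 h at 37C, One-Glo luminescence read; decreased signal indicates antagonism.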

The nature of assay [4]: qHTS for compounds that reverse cellular toxicity of Amyloid beta (A-beta) peptide in yeast: LOPAC Validation Assay (AID 720559).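 Further: plate controls were DMSO for no effect and equimolar ferric chloride plus clioquinol rescue for full effect.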 The procedure, abridged: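 Activity is expressed relative to DMSO and an equimolar ferric chloride/clioquinol mix. Compounds were pinned into medium with A-beta-expressing yeast, grown 48 hr at 30 C, then read by absorbance at 600 nm.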
Assay [5] can be described thus: qHTS for Activators of Parkin Expression: LOPAC Validation Assay (FLuc Reporter) (AID 720573;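 further: 0% = DMSO and 100% = positive control compounds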). The procedure, abridged: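 A neuronal cell line harbouring FLuc and NLuc reporters behind the Parkin promoter was exposed to compounds for 24 h. Firefly luciferase signal, measured after 10 min with detection reagent, was scaled to DMSO and positive-control wells.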
Assay [6] can be described thus: qHTS assay for small molecule agonists of the antioxidant response element (ARE) signaling pathway measured by Nrf2-dependant transcriptional activity (AID 720636; active means well fitted curve in the direction sought with a large enough effect in the repeat runs; an effect the other way counts as inactive or inconclusive;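 further: HepG2 cells with an ARE-driven luciferase reporter; % of control where 0% means no effect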). The procedure, abridged:
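In HepG2 cells engineered with an Nrf2-responsive luciferase gene, ARE induction was quantified as luminescence after 16 hr compound treatment at 37 C.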

The nature of assay [7]: qHTS assay for small molecule antagonists of the retinoid-related orphan receptor gamma (ROR-gamma) signaling pathway - cell viability counter screen (AID 720652; active means well fitted curve in the direction sought with a large enough effect in the repeat runs; an effect the other way counts as inactive or inconclusive;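 further: series mostly up to about 92 µM; compound exposure lasted 16 hr before ATP read; on the % scale 0 is the no-effect control and ±100 the full control effect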). The procedure, abridged: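 CHO cells carrying TET-inducible ROR and RORE-luciferase reporter, plated 5 hr, then dosed with compound plus doxycycline. After 16 hr at 37 C, viability read as intracellular ATP by CellTiter-Glo luminescence.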

Assay [8] can be described thus: qHTS assay for small molecule agonists of the antioxidant response element (ARE) signaling pathway measured by Nrf2-dependant transcriptional activity - cell viability counter screen (AID 720653; active means well fitted curve in the direction sought with a large enough effect in the repeat runs; an effect the other way counts as inactive or inconclusive; further: potency means the concentration at half of the fitted maximal effect; on max response: on the % scale 0 is the no-effect control and ±100 the full control effect). Conditions: ARE-bla HepG2 viability, CellTiter-Glo ATP luminescence, 16 h; max response: stronger effect = lower value. The procedure, abridged:
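ARE-bla HepG2 cells treated with compounds for 16 h at 37C; this counter screen measures viability as intracellular ATP by CellTiter-Glo luminescence after 30 min at room temperature.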

The target of assay [9] is T1, Hexokinase-4 (Homo sapiens) + Glucokinase regulatory protein (Homo sapiens) (UniProt P35557+Q14397). As to the kind of experiment: qHTS assay for inhibitors of recombinant human GCK-GKRP interaction: Diaphorase-coupled assay (AID 743205). The procedure, abridged:
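Inhibitors of the GCK–GKRP complex relieve GKRP suppression of GCK, detected through a G6PDH–diaphorase cascade reducing resazurin. Human GST-GCK and FLAG-GKRP are used at 10 nM with 5 mM glucose and 0.4 mM ATP.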

Assay [10] addresses T1, Hexokinase-4 (Homo sapiens) + Glucokinase regulatory protein (Homo sapiens). In words: qHTS assay for inhibitors of recombinant human GCK-GKRP interaction: ADP-Glo assay (AID 743206).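 Further: plate controls were DMSO plus enzyme for no effect and no enzyme for full effect.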 The procedure, abridged: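 GST-GCK and FLAG-GKRP (15 nM each in the dispensed mix, with 2 uM S6P) react with 0.4 mM ATP and 5 mM glucose (final) in Hepes pH 7.6 for 60 min at room temperature. ADP is measured by ADP-Glo luminescence.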

For assay [11] the target is unchanged. In words: qHTS assay for inhibitors of recombinant human GCK-GKRP interaction: HTRF assay (AID 743207).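 Further: 0% = DMSO with GCK present and -100% = DMSO wells lacking GCK.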 The procedure, abridged:
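Steps: dispense GCK–GKRP complex (5 nM each, GST- and FLAG-tagged) with 2 uM S6P; pin in compounds; add XL665/Eu-cryptate-labelled antibodies; incubate 60 min at room temperature; read time-resolved FRET at 665 and 615 nm.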

A short description of assay [12]: qHTS Assay for Identifying Gametocytocidal Compounds (AID 743244).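 Further: on the % scale 0 is the no-effect control and ±100 the full control effect; actives lower the fluorescent signal which means gametocytes are killed.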 Conditions: P. falciparum 3D7 stage III-V gametocytes, alamarBlue, 72 h; max response: stronger effect = lower value. The procedure, abridged: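 Viability read-out was resazurin reduction (alamarBlue, 24 h) measured at Ex 525/Em 598 nm. Beforehand, late-stage (III-V) 3D7 P. falciparum gametocytes at 20,000 cells/well were incubated with compound 72 h at 37C under 5% CO2.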

Assay [13] has as its target Tumor necrosis factor (Homo sapiens) (UniProt P01375). As to the kind of experiment: qHTS assay to identify small molecules that stimulate Tumor Necrosis Factor-alpha (TNF-alpha) secretion (AID 651757; active means well fitted curve in the direction sought with a large enough effect in the signal ratio; the % refers to the signal ratio; further: 0% is about no effect). The procedure, abridged: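 THP-1 cells (3000/well) exposed to compounds 17 hrs at 37 C. Secreted TNF-alpha detected by HTRF with cryptate- and XL665-labeled anti-TNF-alpha antibodies after 3 hr at room temperature.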

The nature of assay [14]: qHTS for Activators of Parkin Expression: LOPAC Validation Assay (NLuc Reporter) (AID 720572; further: potency means the concentration at half of the fitted maximal effect;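 on activation: 0% = DMSO and 100% = positive control compound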). The procedure, abridged: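 Neuronal cells with a Parkin promoter-driven FLuc/NLuc coincidence reporter were treated 24 h at 37 C in 7-point dose response (LOPAC). NLuc luminescence read after FLuc; signals normalized to DMSO and positive control (100%).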
Assay [15] has as its target Arylsulfatase A (Homo sapiens) (UniProt P15289). As to the kind of experiment: qHTS screen for enhancers of Arylsulfatase A (ASA1): LOPAC Validation Assay (AID 720538). The procedure, abridged: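 First, ASA-I179S fibroblasts from an MLD patient adhered for 6 hrs. Next, compounds were added for 48h. Then pNCS substrate (0.5mM final) with lysis buffer reacted 14h at room temperature before NaOH stop and fluorescence measurement.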

“And” between values parts separate entries of the source, which are not always exact repeats. Identical values can stand only once. Unmarked numbers belong to inactive results. Records with an inconclusive call do not appear. The source made the active and inactive calls. Unless noted, the call rests on the fitted dose curve; in most records, active means well fitted curve in the direction sought with a large enough effect; inconclusive means small, poorly fitted or top-dose-only effect, or another doubt; inactive means no such curve, though single readings can be large; an effect the other way counts as inactive or inconclusive.

T1 sequence (P35557 whole entry, looked up): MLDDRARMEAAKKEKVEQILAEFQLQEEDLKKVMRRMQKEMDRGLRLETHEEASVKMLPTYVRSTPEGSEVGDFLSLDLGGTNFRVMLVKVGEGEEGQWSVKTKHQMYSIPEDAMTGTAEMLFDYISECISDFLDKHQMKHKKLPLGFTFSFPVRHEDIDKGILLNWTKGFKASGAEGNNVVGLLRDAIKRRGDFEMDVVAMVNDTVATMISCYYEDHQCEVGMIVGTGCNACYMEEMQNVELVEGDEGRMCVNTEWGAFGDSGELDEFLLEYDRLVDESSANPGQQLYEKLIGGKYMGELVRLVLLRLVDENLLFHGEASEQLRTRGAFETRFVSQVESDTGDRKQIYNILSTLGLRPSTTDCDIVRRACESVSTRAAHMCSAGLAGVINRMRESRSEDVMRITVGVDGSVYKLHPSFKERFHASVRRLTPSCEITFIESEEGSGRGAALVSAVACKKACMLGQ
T1 sequence (Q14397 whole entry, looked up): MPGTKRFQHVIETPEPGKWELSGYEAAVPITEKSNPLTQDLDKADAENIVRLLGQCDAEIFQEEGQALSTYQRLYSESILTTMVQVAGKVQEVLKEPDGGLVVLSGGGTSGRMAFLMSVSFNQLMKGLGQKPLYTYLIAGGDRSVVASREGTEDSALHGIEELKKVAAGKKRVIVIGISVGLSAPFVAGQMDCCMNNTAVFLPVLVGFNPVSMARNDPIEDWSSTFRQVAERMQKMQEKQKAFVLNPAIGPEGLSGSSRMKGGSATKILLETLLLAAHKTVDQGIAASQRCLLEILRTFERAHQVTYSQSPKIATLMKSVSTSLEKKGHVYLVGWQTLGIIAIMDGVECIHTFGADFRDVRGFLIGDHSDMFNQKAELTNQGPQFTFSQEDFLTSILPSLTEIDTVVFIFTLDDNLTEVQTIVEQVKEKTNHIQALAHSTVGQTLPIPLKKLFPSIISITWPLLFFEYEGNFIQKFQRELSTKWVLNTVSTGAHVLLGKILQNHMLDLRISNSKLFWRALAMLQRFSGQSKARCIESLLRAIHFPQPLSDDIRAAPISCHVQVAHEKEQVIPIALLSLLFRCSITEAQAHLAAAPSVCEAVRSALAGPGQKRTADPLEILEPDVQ
Sequence of Peroxisome proliferator-activated receptor alpha (Homo sapiens) (Q07869 whole entry, looked up, the tested form may be a part): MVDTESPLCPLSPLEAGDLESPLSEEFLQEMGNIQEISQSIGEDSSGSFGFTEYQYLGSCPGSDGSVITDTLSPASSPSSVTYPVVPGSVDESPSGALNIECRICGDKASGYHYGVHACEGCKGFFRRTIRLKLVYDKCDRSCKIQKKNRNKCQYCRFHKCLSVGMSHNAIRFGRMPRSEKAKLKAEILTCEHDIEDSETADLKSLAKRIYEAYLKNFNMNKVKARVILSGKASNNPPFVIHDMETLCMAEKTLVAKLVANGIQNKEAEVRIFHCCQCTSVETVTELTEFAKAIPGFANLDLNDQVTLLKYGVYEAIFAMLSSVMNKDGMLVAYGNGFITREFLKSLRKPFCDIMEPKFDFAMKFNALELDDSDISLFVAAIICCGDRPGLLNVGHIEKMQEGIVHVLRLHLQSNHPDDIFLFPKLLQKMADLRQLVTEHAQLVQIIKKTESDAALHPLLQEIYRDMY
Sequence of Arylsulfatase A (Homo sapiens) (P15289 whole entry, looked up): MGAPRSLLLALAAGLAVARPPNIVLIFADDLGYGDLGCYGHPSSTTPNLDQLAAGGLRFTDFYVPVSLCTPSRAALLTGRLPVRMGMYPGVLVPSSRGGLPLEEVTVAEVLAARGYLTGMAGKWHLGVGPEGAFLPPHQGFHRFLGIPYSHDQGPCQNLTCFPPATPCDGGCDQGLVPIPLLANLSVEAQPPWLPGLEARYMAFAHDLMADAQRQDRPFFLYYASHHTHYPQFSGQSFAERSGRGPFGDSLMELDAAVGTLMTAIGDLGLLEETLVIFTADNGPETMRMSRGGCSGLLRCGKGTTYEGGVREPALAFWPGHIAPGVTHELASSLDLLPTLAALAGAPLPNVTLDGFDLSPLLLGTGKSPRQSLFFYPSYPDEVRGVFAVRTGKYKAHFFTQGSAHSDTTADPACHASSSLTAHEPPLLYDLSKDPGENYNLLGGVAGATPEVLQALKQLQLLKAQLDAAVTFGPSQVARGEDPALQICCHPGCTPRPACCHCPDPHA
Sequence of Nuclear receptor ROR-gamma (Homo sapiens) (P51449 whole entry, looked up): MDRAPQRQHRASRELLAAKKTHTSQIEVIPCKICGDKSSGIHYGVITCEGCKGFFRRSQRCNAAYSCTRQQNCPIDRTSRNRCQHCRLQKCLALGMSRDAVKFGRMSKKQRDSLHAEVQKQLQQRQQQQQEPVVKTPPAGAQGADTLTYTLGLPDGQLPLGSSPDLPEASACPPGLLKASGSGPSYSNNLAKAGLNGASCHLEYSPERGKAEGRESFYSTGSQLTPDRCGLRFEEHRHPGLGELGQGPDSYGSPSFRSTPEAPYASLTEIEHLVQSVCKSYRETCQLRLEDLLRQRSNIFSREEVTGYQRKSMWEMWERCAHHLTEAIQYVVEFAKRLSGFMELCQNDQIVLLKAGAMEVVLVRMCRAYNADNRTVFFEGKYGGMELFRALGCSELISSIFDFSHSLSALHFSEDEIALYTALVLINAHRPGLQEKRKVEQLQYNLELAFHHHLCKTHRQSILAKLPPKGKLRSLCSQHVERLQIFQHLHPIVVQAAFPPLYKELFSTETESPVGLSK
Sequence of Tumor necrosis factor (Homo sapiens) (P01375 whole entry, looked up): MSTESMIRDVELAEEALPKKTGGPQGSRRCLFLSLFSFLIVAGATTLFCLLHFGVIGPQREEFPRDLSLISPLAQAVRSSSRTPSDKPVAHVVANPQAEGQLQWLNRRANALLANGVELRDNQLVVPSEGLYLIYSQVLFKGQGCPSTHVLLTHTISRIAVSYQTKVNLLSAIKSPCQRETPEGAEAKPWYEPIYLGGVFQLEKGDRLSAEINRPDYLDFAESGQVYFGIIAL

With `Nc1nc(N)c2nc(-c3ccccc3)c(N)nc2n1`, the activation in assay [1] was 13.5% and 13.2%. The max response in assay [2] was -0.436% and -0.649%; in [12] it was -2.09% and -8.78%. In addition, the Potency entry in assay [3] and in assay [11] was “inactive” each time. Also, the result in assay [4], in [5], in [6], in assay [7], in assay [9] and in assay [10] was inactive. Besides, the Potency in [8] was 25.1 µM (active).

`CN=C(NC#N)NCCSCc1nc[nH]c1C`: the outcome in [13], in assay [4], in assay [5], in assay [6], in assay [7] and in assay [9] was inactive. The result in [10] was inactive. In addition, in [1], the activation is 2.08%. For the same compound, the max response in assay [2] was 0.401%; in assay [8] it was 0.359%; in assay [12], 2.14% and 13.4%. The Potency entry in assay [3], in [14] and in [11] was “inactive” throughout.

On to `COC(=O)C1=C(C)NC(C)=C(C(=O)OCCN(C)Cc2ccccc2)C1c1cccc([N+](=O)[O-])c1` (stereo not drawn), for which, in assay [15], the Potency result is “inactive”. For the same compound, the compound was classed as inactive in assay [4] and in assay [5]. The Potency in [14] was 16.4 µM (active).

In the case of `CN(C)CCN(Cc1cccs1)c1ccccn1`, the Potency result in assay [15], in [14] and in assay [11] was “inactive” throughout. For the same compound, the compound was classed as inactive in assay [4], in [5], in assay [9] and in [10].

As to `Cc1scc2c1N(C(=O)CN1CCN(C)CC1)c1ccccc1NC2=O`, the Potency result in [15], in assay [14] and in assay [11] was “inactive” each time. Besides, the compound was classed as inactive in assay [4], in assay [5], in assay [9] and in [10].

With `CC(C)(C)c1ccc(C(=O)CCCN2CCC(OC(c3ccccc3)c3ccccc3)CC2)cc1`, the Potency entry in assay [15], in assay [14] and in [11] was “inactive” each time. Further, the result in [4], in assay [5], in assay [9] and in [10] was inactive.

For `CCN(CC)CC(=O)Nc1c(C)cccc1C`, the Potency result in [15], in assay [14] and in assay [11] was “inactive” in each case. Further, the compound was called inactive in assay [4], in assay [5], in assay [9] and in assay [10].

Take `CC(C)NNC(=O)c1ccncc1`: the Potency result in [15], in assay [14] and in assay [11] was “inactive” throughout. Also, the compound was classed as inactive in assay [4], in assay [5], in assay [9] and in [10].

As to `CC(C)[N+](C)(CCOC(=O)C1c2ccccc2Oc2ccccc21)C(C)C`, the Potency result in assay [15], in assay [14] and in assay [11] was “inactive” each time. Also, the call in assay [4], in assay [5], in assay [9] and in [10] was inactive.

For the compound `O=C(O)CCCCCCCC(=O)O`, the activation in assay [1] is -0.0037%. For the same compound, the results for the max response in [2] and in [8] were -1.61% and -8.37%, respectively. In addition, the Potency result in assay [15], in [14] and in [11] was “inactive” in each case. Also, the call in assay [4], in assay [5], in assay [6], in [9] and in assay [10] was inactive.
